# Measurements: article PMC7862700, “An all-to-all approach to the identification of sequence-specific readers for epigenetic DNA modifications on cytosine”
# What was measured:
# Assay in all cases: DAPPL (digital affinity profiling via proximity ligation, sequencing); 10 mM Tris-HCl pH 7.5, 50 mM NaCl, 1 mM DTT, 4% glycerol, room temperature, 30 min; GST-TFs on glutathione beads, 16-mer random dsDNA library, 0.1% formaldehyde crosslink after washing; high values mean tight binding
# [1] = molecular target: T1, FLI1 (Homo sapiens, UniProt Q01543 1-452); details: protein: recombinant; tags: N-terminal GST; dsDNA, one strand shown
# T1 sequence: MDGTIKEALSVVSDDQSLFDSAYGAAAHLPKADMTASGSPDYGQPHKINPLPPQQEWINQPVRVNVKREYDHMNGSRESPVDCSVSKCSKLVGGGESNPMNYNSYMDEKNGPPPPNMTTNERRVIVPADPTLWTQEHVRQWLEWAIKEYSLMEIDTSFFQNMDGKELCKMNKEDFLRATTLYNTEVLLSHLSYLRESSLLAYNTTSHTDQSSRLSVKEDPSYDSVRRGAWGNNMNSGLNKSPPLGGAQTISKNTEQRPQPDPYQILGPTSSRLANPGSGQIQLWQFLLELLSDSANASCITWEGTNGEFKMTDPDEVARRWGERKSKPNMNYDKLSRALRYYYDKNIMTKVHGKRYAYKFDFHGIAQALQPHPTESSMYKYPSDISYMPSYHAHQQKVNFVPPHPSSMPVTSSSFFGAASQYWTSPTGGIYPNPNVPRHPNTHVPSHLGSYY
# How it was run: (§1)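 After expression in yeast as GST fusions, human transcription factors were bound to glutathione beads, DNA-barcoded and mixed with a tag-only sample. The pools were incubated with 200 nmole of a 16-mer random double-stranded DNA library in Tris/NaCl/DTT/glycerol buffer (30 min, room temperature), washed and crosslinked with 0.1% formaldehyde. Proximity ligation with BsaI/T4 ligase ran for 1 h at 37 °C, before PCR amplification and sequencing on an Illumina NextSeq500. Binding signal is a hexamer's read frequency for a factor divided by its frequency for the tag-only sample.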
# [2] = molecular target: T2, ELK1 (Homo sapiens, UniProt P19419 1-428); details: protein: recombinant; tags: N-terminal GST; dsDNA, one strand shown
# T2 sequence: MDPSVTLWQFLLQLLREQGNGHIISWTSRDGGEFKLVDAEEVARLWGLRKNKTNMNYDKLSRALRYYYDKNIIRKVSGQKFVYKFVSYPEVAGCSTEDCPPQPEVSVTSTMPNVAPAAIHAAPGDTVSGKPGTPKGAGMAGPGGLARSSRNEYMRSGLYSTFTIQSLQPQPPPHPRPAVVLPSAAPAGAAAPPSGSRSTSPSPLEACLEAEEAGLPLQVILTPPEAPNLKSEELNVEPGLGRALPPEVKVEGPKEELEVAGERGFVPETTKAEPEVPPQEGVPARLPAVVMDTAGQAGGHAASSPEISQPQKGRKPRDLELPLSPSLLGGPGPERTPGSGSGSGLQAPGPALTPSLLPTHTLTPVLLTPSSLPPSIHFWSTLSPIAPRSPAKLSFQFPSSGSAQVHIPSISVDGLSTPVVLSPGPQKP
# How it was run: as §1
# [3] = molecular target: T3, GABPA (Homo sapiens, UniProt Q06546 1-454); details: protein: recombinant; tags: N-terminal GST; dsDNA, one strand shown
# T3 sequence: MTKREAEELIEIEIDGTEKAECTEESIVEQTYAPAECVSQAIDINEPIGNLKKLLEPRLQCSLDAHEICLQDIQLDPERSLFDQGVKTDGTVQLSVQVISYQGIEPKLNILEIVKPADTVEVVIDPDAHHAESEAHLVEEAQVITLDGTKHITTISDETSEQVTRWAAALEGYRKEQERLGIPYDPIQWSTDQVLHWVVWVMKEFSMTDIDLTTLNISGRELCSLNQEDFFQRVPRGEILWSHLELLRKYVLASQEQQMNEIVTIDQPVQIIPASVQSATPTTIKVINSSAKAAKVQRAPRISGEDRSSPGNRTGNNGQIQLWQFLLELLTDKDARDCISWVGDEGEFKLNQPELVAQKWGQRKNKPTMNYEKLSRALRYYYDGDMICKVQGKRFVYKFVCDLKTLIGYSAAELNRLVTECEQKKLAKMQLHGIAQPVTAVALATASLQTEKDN
# How it was run: as §1
# [4] = molecular target: T4, ERG (Homo sapiens, UniProt P11308 1-479); details: protein: recombinant; tags: N-terminal GST; dsDNA, one strand shown
# T4 sequence: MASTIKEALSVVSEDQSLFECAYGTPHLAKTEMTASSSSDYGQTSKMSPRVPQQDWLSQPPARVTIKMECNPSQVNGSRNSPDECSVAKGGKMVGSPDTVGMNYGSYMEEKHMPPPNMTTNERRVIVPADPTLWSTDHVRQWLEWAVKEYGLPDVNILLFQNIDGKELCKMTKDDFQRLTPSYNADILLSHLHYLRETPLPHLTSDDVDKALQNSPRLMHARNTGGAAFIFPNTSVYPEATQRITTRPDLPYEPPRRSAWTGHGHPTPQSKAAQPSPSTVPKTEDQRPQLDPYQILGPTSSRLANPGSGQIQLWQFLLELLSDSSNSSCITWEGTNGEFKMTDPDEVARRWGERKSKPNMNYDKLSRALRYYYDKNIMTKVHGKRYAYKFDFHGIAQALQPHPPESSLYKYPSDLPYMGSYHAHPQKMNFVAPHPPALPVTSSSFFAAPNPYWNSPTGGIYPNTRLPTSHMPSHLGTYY
# How it was run: as §1
# [5] = molecular target: ELF1 (Homo sapiens, UniProt P32519 1-619); details: protein: recombinant; tags: N-terminal GST; dsDNA, one strand shown
# ELF1, sequence (P32519 whole entry): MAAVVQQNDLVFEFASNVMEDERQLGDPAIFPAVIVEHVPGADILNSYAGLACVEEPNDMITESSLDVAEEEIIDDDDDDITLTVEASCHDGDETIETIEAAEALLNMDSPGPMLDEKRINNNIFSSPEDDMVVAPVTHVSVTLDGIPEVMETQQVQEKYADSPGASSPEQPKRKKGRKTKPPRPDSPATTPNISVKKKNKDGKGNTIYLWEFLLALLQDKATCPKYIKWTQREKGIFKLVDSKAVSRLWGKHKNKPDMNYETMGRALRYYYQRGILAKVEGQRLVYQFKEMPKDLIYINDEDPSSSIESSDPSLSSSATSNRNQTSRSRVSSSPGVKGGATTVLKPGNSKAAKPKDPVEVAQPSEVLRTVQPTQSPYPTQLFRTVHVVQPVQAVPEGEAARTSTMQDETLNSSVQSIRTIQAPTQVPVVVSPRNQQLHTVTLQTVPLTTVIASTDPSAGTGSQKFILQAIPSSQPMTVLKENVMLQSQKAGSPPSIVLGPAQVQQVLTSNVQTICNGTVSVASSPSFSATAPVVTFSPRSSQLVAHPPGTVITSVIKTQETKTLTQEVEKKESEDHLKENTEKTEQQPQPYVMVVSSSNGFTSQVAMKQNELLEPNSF
# How it was run: as §1
# [6] = molecular target: T5, EHF (Homo sapiens, UniProt Q9NZC4 1-300); details: protein: recombinant; tags: N-terminal GST; dsDNA, one strand shown
# T5 sequence: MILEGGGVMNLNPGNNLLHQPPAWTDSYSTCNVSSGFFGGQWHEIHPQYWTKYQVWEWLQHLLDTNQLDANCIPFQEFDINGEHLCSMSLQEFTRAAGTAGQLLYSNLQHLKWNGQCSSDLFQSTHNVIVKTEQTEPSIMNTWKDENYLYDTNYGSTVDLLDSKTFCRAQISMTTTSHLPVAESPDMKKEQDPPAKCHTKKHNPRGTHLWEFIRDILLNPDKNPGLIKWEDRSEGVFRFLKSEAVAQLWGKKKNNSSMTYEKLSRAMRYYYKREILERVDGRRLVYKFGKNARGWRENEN
# How it was run: as §1
# [7] = molecular target: SPI1 (Homo sapiens, UniProt P17947 1-270); details: protein: recombinant; tags: N-terminal GST; dsDNA, one strand shown
# How it was run: as §1
# [8] = molecular target: SPIB (Homo sapiens, UniProt Q01892 1-262); details: protein: recombinant; tags: N-terminal GST; dsDNA, one strand shown
# SPIB, sequence (Q01892 whole entry): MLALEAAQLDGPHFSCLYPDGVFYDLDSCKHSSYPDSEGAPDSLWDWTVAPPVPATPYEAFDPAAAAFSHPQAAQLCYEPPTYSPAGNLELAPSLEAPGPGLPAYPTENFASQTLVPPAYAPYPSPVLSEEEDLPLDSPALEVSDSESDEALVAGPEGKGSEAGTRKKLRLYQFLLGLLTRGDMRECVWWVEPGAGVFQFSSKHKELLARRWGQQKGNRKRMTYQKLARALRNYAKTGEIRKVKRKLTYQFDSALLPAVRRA
# How it was run: as §1
# [9] = molecular target: T6, ELK3 (Homo sapiens, UniProt P41970 1-407); details: protein: recombinant; tags: N-terminal GST; dsDNA, one strand shown
# T6 sequence: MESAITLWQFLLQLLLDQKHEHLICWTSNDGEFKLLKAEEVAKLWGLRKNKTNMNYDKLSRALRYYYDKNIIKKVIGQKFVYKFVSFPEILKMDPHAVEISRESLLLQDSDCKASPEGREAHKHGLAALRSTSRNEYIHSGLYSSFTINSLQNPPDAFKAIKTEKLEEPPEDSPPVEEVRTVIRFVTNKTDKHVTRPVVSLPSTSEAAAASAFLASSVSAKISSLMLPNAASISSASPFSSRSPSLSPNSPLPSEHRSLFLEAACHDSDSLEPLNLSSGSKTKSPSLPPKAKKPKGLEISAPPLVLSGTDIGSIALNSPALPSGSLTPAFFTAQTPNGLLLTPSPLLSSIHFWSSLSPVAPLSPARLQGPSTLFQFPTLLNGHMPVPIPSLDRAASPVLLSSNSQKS
# How it was run: as §1
# [10] = molecular target: T7, FEV (Homo sapiens, UniProt Q99581 1-238); details: protein: recombinant; tags: N-terminal GST; dsDNA, one strand shown
# T7 sequence: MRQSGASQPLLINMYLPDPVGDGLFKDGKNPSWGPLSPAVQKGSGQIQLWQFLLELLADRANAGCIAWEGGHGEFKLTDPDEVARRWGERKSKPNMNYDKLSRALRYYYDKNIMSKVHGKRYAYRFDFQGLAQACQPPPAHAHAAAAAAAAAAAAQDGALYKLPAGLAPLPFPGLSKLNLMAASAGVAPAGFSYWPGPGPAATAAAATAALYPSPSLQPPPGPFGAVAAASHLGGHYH
# How it was run: as §1
# [11] = molecular target: ETV5 (Homo sapiens, UniProt P41161 1-510); details: protein: recombinant; tags: N-terminal GST; dsDNA, one strand shown
# ETV5, sequence (P41161 whole entry): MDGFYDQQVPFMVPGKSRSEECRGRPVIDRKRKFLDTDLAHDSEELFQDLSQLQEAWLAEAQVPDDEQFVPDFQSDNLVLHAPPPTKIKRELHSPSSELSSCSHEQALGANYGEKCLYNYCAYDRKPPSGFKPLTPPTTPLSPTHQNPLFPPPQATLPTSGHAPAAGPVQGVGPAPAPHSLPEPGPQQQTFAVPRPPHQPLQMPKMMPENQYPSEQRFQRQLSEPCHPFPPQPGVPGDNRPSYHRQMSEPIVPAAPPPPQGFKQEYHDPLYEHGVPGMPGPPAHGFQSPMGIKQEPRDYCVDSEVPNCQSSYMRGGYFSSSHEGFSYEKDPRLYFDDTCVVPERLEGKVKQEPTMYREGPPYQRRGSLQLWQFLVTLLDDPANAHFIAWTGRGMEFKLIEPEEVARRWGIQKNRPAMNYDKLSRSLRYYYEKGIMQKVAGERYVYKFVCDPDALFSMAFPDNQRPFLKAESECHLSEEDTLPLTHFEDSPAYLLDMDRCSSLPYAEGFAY
# How it was run: as §1
# [12] = molecular target: HSF1 (Homo sapiens, UniProt Q00613 1-529); details: protein: recombinant; tags: N-terminal GST; chain copies: 3; dsDNA, one strand shown
# HSF1, sequence (Q00613 whole entry): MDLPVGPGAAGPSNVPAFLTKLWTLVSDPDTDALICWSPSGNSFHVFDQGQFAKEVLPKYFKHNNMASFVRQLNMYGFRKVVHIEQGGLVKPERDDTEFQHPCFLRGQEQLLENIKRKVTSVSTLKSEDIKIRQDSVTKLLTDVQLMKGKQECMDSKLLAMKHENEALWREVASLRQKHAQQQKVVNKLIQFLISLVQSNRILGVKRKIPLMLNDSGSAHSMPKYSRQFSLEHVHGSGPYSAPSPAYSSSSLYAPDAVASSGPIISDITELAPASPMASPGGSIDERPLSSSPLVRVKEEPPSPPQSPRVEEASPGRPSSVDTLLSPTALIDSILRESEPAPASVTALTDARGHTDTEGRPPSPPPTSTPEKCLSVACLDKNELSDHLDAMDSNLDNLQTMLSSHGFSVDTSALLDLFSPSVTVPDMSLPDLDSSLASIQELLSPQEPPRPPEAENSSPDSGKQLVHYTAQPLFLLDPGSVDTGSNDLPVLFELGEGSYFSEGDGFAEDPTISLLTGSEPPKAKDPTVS
# How it was run: as §1
# [13] = molecular target: T8, SPIC (Homo sapiens, UniProt Q8N5J4 1-248); details: protein: recombinant; tags: N-terminal GST; dsDNA, one strand shown
# T8 sequence: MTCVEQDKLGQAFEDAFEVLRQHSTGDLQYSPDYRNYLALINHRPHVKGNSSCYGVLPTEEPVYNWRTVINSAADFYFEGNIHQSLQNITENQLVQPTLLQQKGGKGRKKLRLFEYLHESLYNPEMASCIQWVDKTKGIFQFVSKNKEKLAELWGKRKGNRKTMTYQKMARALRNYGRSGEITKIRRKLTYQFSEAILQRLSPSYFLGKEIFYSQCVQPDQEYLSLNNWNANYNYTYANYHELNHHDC
# How it was run: as §1
# [14] = molecular target: ELF4 (Homo sapiens, UniProt Q99607 1-663); details: protein: recombinant; tags: N-terminal GST; dsDNA, one strand shown
# ELF4, sequence (Q99607 whole entry): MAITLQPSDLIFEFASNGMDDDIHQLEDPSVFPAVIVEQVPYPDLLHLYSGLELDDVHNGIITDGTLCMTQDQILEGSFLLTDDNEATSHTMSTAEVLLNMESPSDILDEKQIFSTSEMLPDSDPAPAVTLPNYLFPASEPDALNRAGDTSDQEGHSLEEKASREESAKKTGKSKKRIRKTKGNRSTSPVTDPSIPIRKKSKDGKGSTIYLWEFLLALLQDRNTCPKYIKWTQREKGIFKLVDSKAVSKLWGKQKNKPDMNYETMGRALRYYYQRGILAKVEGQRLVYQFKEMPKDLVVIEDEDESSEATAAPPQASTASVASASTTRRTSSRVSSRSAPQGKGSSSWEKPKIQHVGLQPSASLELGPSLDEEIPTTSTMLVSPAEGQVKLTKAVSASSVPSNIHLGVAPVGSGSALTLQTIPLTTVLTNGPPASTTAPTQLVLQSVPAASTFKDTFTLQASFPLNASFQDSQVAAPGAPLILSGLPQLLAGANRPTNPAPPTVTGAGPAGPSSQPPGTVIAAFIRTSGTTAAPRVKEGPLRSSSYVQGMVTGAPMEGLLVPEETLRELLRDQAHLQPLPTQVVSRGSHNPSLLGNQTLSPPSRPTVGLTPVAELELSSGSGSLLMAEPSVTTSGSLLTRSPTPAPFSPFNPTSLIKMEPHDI
# How it was run: as §1
# [15] = molecular target: T9, ELK4 (Homo sapiens, UniProt P28324-2 1-405); details: protein: recombinant; tags: N-terminal GST; dsDNA, one strand shown
# T9 sequence: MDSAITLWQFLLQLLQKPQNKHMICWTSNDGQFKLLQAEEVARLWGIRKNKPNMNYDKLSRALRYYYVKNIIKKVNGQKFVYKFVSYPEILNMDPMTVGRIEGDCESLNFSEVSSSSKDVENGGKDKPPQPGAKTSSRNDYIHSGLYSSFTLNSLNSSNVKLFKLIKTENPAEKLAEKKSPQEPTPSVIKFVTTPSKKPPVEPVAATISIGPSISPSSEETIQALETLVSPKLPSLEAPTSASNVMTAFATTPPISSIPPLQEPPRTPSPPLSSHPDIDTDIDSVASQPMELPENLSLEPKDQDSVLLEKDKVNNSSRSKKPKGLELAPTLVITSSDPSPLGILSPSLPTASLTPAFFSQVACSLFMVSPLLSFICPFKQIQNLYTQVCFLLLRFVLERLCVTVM
# How it was run: as §1
# [16] = molecular target: T10, ETV2 (Homo sapiens, UniProt O00321 1-342); details: protein: recombinant; tags: N-terminal GST; dsDNA, one strand shown
# T10 sequence: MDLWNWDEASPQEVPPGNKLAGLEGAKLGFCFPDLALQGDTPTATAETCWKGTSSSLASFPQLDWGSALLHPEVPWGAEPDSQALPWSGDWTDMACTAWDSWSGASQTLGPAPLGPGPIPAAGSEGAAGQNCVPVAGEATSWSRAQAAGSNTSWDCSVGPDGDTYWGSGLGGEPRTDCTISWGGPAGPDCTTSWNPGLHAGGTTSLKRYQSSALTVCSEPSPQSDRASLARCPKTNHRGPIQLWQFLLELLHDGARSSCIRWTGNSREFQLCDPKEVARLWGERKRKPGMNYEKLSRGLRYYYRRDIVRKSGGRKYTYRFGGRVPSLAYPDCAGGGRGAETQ
# How it was run: as §1
# [17] = molecular target: T11, ELF3 (Homo sapiens, UniProt P78545 1-371); details: protein: recombinant; tags: N-terminal GST; dsDNA, one strand shown
# T11 sequence: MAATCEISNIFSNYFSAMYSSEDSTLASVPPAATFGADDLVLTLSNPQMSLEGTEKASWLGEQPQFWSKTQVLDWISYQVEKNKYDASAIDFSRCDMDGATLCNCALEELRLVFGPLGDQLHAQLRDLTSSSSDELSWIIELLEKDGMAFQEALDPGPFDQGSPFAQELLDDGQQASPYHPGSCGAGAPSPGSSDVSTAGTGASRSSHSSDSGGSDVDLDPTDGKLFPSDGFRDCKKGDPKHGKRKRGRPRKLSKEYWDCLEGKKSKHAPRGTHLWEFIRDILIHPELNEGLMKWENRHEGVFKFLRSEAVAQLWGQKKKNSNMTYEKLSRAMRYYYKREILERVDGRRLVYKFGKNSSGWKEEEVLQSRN
# How it was run: as §1
# [18] = molecular target: CRX (Homo sapiens, UniProt O43186 1-299); details: protein: recombinant; tags: N-terminal GST; dsDNA, one strand shown
# CRX, sequence (O43186 whole entry): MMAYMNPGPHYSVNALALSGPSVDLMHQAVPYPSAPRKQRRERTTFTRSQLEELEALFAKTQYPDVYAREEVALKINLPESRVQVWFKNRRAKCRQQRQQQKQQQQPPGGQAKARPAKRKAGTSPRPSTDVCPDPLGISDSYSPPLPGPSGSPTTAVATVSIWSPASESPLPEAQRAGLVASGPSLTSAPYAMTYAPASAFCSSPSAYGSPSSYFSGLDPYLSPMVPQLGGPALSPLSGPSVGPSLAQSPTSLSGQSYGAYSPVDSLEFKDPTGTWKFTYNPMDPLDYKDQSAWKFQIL
# How it was run: as §1
# [19] = molecular target: ETV1 (Homo sapiens, UniProt P50549 1-477); details: protein: recombinant; tags: N-terminal GST; dsDNA, one strand shown
# ETV1, sequence (P50549 whole entry): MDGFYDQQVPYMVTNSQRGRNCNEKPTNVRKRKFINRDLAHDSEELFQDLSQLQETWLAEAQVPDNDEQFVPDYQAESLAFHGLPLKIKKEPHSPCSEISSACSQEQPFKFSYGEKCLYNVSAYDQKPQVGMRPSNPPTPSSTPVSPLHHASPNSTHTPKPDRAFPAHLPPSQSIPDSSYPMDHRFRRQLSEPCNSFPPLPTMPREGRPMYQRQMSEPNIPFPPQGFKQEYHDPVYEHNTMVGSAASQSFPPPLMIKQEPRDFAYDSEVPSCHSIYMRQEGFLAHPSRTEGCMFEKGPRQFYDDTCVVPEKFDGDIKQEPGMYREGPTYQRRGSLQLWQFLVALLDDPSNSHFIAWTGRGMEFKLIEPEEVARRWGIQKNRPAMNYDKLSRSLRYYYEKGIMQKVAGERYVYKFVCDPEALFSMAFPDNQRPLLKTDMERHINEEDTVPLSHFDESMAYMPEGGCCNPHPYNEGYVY
# How it was run: as §1
sequence,measurement,setting,value
TTAAAT,binding signal,[1],"1.17 fold enrichment (6-mer frequency, TF over GST control)"
same,binding signal,[2],"1.11 fold enrichment (6-mer frequency, TF over GST control)"
same,binding signal,[3],"1.1 fold enrichment (6-mer frequency, TF over GST control)"
same,binding signal,[4],"1.11 fold enrichment (6-mer frequency, TF over GST control)"
same,binding signal,[5],"1.19 fold enrichment (6-mer frequency, TF over GST control)"
same,binding signal,[6],"1.14 fold enrichment (6-mer frequency, TF over GST control)"
same,binding signal,[7],"1.12 fold enrichment (6-mer frequency, TF over GST control)"
same,binding signal,[8],"1.13 fold enrichment (6-mer frequency, TF over GST control)"
same,binding signal,[9],"1.25 fold enrichment (6-mer frequency, TF over GST control)"
same,binding signal,[10],"1.16 fold enrichment (6-mer frequency, TF over GST control)"
same,binding signal,[11],"1.2 fold enrichment (6-mer frequency, TF over GST control)"
same,binding signal,[12],"1.85 fold enrichment (6-mer frequency, TF over GST control)"
same,binding signal,[13],"1.21 fold enrichment (6-mer frequency, TF over GST control)"
same,binding signal,[14],"1.14 fold enrichment (6-mer frequency, TF over GST control)"
same,binding signal,[15],"1.22 fold enrichment (6-mer frequency, TF over GST control)"
same,binding signal,[16],"1.25 fold enrichment (6-mer frequency, TF over GST control)"
same,binding signal,[17],"1.22 fold enrichment (6-mer frequency, TF over GST control)"
same,binding signal,[18],"2.92 fold enrichment (6-mer frequency, TF over GST control)"
same,binding signal,[19],"1.16 fold enrichment (6-mer frequency, TF over GST control)"
